From PubChem BioAssay (EPA / NIEHS)
Several values for one entry are separate records, joined by “and”; a condition that tells them apart may be missing. Identical values can stand only once. A structure can be active in one record and inactive in another. Activity calls are given as the source filed them. Rule for the calls: active = hit-call score of the fitted dose curve at least 0.9, where 1 is the maximum; inactive = score below 0.9.

Key:
[1] = APR_HepG2_CellCycleArrest_1hr: Apredica 1-hour HepG2 Assay for Cell Cycle Arrest (AID 2282666); conditions: high-content imaging, actives raise or lower the signal
Procedure, shortened: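 HepG2 cells exposed for 1 h to 0.39–200 uM compound (0.5% DMSO). Fixed, Hoechst-stained nuclei imaged by ArrayScan; DNA content quantified by Cell Cycle analysis; bidirectional fit against DMSO.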

[2] = APR_HepG2_NuclearSize_1hr: Apredica 1-hour HepG2 Assay for Nuclear Size (AID 2282670); conditions: high-content imaging, actives raise or lower the signal
Procedure, shortened: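 HepG2 cells dosed 1 hr with 0.39–200 uM compound (0.5% DMSO), formaldehyde-fixed, Hoechst 33342-stained and imaged at 20x; nuclear diameter from nuclear stain, fitted bidirectionally against DMSO.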

[3] = APR_HepG2_MitoticArrest_1hr: Apredica 1-hour HepG2 Assay for Mitotic Arrest (AID 2282672); conditions: high-content imaging, actives raise or lower the signal
Procedure, shortened: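 HepG2 cells exposed 1 hr to compounds at 0.39–200 uM (0.5% v/v DMSO final), then fixed in 3.7% formaldehyde and immunostained for phospho-histone H3 with Hoechst 33342. Mitotic arrest scored by automated fluorescence imaging, fitted bidirectionally versus DMSO.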

[4] = APR_HepG2_MitoMass_1hr: Apredica 1-hour HepG2 Assay for Mitochondrial Mass (AID 2282674); conditions: high-content imaging, actives raise or lower the signal
Procedure, shortened: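 HepG2 cells dosed 1 hr with 0.39-200 uM compound (0.5% DMSO), duplicate wells. Mitochondria stained with 250 nM MitoTracker Red CMXRos for 30 min before formaldehyde fixation, imaged at 20x by ArrayScan; bidirectional fit versus DMSO.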

[5] = APR_HepG2_NuclearSize_24hr: Apredica 24-hour HepG2 Assay for Nuclear Size (AID 2282907); conditions: high-content imaging, actives raise or lower the signal
Procedure, shortened: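 Compounds in DMSO (final 0.5%) were added to human HepG2 hepatoma cells at ten concentrations up to 200 uM for 24 hr. Fixed nuclei were stained with Hoechst 33342, and nuclear diameter was quantified from automated images.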

[6] = APR_HepG2_MicrotubuleCSK_24hr: Apredica 24-hour HepG2 Assay for Microtubule CSK Stabilty (AID 2282909); conditions: HepG2 microtubule cytoskeleton imaging, actives raise or lower the signal
Procedure, shortened: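 Steps: dose HepG2 for 24 h (0.39–200 uM, 0.5% DMSO); fix 30 min in 3.7% formaldehyde at room temperature; permeabilize; stain alpha-tubulin 60 min; image microtubule cytoskeleton at 20x. Signal change fitted in both directions relative to DMSO.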

[7] = APR_HepG2_MitoticArrest_24hr: Apredica 24-hour HepG2 Assay for Mitotic Arrest (AID 2282910); conditions: high-content imaging, actives raise or lower the signal
Procedure, shortened: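 HepG2 human liver cells were exposed to compounds at 0.39–200 uM (10 concentrations, duplicate) in 0.5% v/v DMSO for 24 hr, then fixed and immunostained for phospho-histone H3 with Hoechst 33342. Mitotic arrest came from HCS fluorescent imaging, fitted bidirectionally against DMSO.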

[8] = APR_HepG2_MitoMembPot_24hr: Apredica 24-hour HepG2 Assay for Mitochondrial Membrane Potential (AID 2282911); conditions: imaging, actives raise or lower the signal
Procedure, shortened: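 Mitochondrial membrane potential imaged via MitoTracker Red CMXRos (250 nM, 30 min pre-fixation) in fixed HepG2 cells with Hoechst nuclear identification. Ten concentrations 0.39–200 uM, 24 h treatment, 0.5% DMSO; CCCP as positive control.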

[9] = APR_HepG2_MitoMass_24hr: Apredica 24-hour HepG2 Assay for Mitochondrial Mass (AID 2282912); conditions: high-content imaging, actives raise or lower the signal
Procedure, shortened: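 The liver line HepG2 was dosed in duplicate across a 0.39–200 uM series, with final DMSO held at 0.5% v/v, and harvested at 24 hr. High-content imaging measured mitochondrial dye staining.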

[10] = APR_HepG2_p53Act_24hr: Apredica 24-hour HepG2 Assay for p53 Activation (AID 2282913); conditions: high-content imaging, actives raise or lower the signal;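 note: p53 protein immunofluorescence averaged per cell in HepG2 with Hoechst nuclei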
Procedure, shortened: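 Fluorescence imaging of formaldehyde-fixed HepG2 cells labelled for p53 and with Hoechst, 24 h after dosing (0.39–200 uM, duplicate wells, 0.5% v/v DMSO). Signal fitted in both directions relative to DMSO.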

[11] = APR_HepG2_CellCycleArrest_72hr: Apredica 72-hour HepG2 Assay for Cell Cycle Arrest (AID 2282914); conditions: high-content imaging, actives raise or lower the signal
Procedure, shortened: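 Read-out: nuclear DNA content from Hoechst 33342 high-content imaging (20x, six fields/well) after 3.7% formaldehyde fixation, fitted bidirectionally against DMSO. Treatment was 72 h in HepG2, ten concentrations 0.39–200 uM, duplicate, 0.5% DMSO.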

[12] = APR_HepG2_P-H2AX_1hr: Apredica 1-hour HepG2 Assay for H2AX Phosphorylation (AID 2282673); conditions: high-content imaging, actives raise or lower the signal
Procedure, shortened: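 HepG2 dosed 1 hr at 0.39-200 uM (0.5% DMSO final), duplicate. Fixed in 3.7% formaldehyde, Triton permeabilized, immunostained for phospho-histone H2A.x (1:200) with Hoechst 33342; ArrayScan 20x imaging, bidirectional fit vs DMSO.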

[13] = APR_HepG2_StressKinase_1hr: Apredica 1-hour HepG2 Assay for Stress Kinase (AID 2282906); conditions: HepG2 stress kinase (phospho-c-Jun) imaging, actives raise or lower the signal
Procedure, shortened: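 HepG2 cells dosed 0.39-200 uM (0.5% DMSO) for 1 h, then formaldehyde-fixed. Stress kinase read by phospho-c-Jun immunofluorescence using high-content imaging; bidirectional fit vs DMSO.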

[14] = APR_HepG2_CellLoss_24hr: Apredica 24-hour HepG2 Assay for Cell Loss (AID 2282908); conditions: high-content imaging;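 for AC50: fit in both directions so a hit may be cell loss or gain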
Procedure, shortened: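 Cell number is quantified by fluorescence imaging of Hoechst 33342-stained nuclei following dosing at 0.39–200 uM in 0.5% DMSO. Curves are fitted in both directions from the DMSO baseline.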

[15] = APR_HepG2_MitoMembPot_1hr: Apredica 1-hour HepG2 Assay for Mitochondrial Membrane Potential (AID 2282675); conditions: imaging, actives raise or lower the signal
Procedure, shortened: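 HepG2 cells dosed 1 hour with 0.39–200 uM compound in duplicate, 0.5% DMSO final. MitoTracker Red CMXRos (250 nM, 30 min) loaded before formaldehyde fixation; fluorescence quantified by high-content imaging, bidirectional fitting versus DMSO.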

[16] = APR_HepG2_CellCycleArrest_24hr: Apredica 24-hour HepG2 Assay for Cell Cycle Arrest (AID 2282905); conditions: imaging, actives raise or lower the signal;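 note: cell cycle arrest scored as ratio of 2N to 4N nuclear DNA content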
Procedure, shortened: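 Cell cycle arrest is scored from nuclear DNA content measured by high-content imaging of Hoechst 33342-stained HepG2 cells following 24-hour treatment at ten concentrations up to 200 uM, with DMSO as baseline.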

[17] = APR_HepG2_MicrotubuleCSK_1hr: Apredica 1-hour HepG2 Assay for Microtubule CSK Stabilty (AID 2282669); conditions: HepG2 microtubule cytoskeleton imaging, actives raise or lower the signal
Procedure, shortened: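 HepG2 cells exposed 1 h to 0.39–200 uM compound (0.5% DMSO, duplicates), then formaldehyde-fixed, permeabilized and immunostained for alpha-tubulin with Hoechst nuclei. Imaged by ArrayScan high-content analysis; bidirectional fit versus DMSO.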

Measured: AC50

C[C@H]1[C@H](c2ccc(Cl)cc2)SC(=O)N1C(=O)NC1CCCCC1
not listed: [12] | [13] | [14] | [15] | [16] | [17]
inactive: all other assays above

Oc1cc(Cl)ccc1Oc1ccc(Cl)cc1Cl
inactive: [3] | [5] | [6] | [7] | [8] | [9] | [10] | [11]
active: [1] 118 µM | [2] 158 µM | [12] 99.8 µM | [4] 170 µM | [5] 63.9 µM | [6] 98.5 µM and 33.3 µM | [7] 61.6 µM and 63.6 µM | [8] 97.9 µM and 4.39 µM | [9] 177 µM and 59 µM | [10] 28.4 µM | [11] 18.9 µM and 11.6 µM

O=C(Nc1ccccc1)Nc1cnns1
active: [6] 68.9 µM
not listed: [12] | [14] | [15] | [16] | [17]
inactive: all other assays above

O=S(=O)(O)C(F)(F)C(F)(F)C(F)(F)C(F)(F)C(F)(F)C(F)(F)C(F)(F)C(F)(F)F
active: [5] 63.8 µM | [6] 113 µM | [7] 106 µM [middle of 5 runs] | [9] 116 µM [middle of 4 runs] | [10] 111 µM [middle of 4 runs]
inactive: [1] | [2] | [3] | [12] | [4] | [5] | [6] | [8] | [9] | [10] | [11]

CNC(=O)Oc1cccc(N=CN(C)C)c1
active: [14] 78.6 µM | [11] 64.1 µM
not listed: [13] | [15] | [16] | [17]
inactive: all other assays above

COC(=O)c1ccccc1S(=O)(=O)NC(=O)Nc1nc(C)nc(OC)n1
not listed: [12] | [13] | [16] | [17]
inactive: all other assays above

CCS(=O)(=O)c1cccnc1S(=O)(=O)NC(=O)Nc1nc(OC)cc(OC)n1
not listed: [12] | [14] | [15] | [16] | [17]
inactive: all other assays above

CC(C)(C)C(O)/C(=C\c1ccc(Cl)cc1Cl)n1cncn1 (configuration not stated)
not listed: [14] | [15] | [17]
inactive: all other assays above

CC1(c2ccc(Oc3ccccc3)cc2)OC(=O)N(Nc2ccccc2)C1=O (configuration not stated)
active: [14] 120 µM | [6] 88.5 µM | [7] 98.3 µM | [8] 6.77 µM
not listed: [12] | [17]
inactive: all other assays above

CCN(CC)C(=O)SCc1ccc(Cl)cc1
active: [8] 22.8 µM
not listed: [12] | [13] | [14] | [15] | [16] | [17]
inactive: all other assays above

O=S1OCC2C(CO1)C1(Cl)C(Cl)=C(Cl)C2(Cl)C1(Cl)Cl (configuration not stated)
active: [11] 95.3 µM
not listed: [12] | [13] | [15] | [16]
inactive: all other assays above

[2H]C1([2H])[n+]2ccccc2-c2cccc[n+]2C1([2H])[2H]
active: [11] 75.1 µM
not listed: [12] | [13] | [14] | [15] | [17]
inactive: all other assays above

CCCN(CCOc1c(Cl)cc(Cl)cc1Cl)C(=O)n1ccnc1
not listed: [12] | [13] | [14] | [15] | [16] | [17]
inactive: all other assays above
